Results taken from PubChem BioAssay (NCI).
The panel holds about 79,000 compounds, 15% with a hit somewhere; the sample as a whole holds those more often. Unmarked numbers belong to inactive results. Calls of active or inactive are those of the source. Cut-off read from the data, not from the text of the source: active = growth inhibition above about 70%; inactive = the rest.

What was measured:
[1] = NCI Yeast Anticancer Drug Screen. Data for the rad50 strain (AID 155);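 note: 0% = growth of vehicle-only cultures of the same strain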; conditions: S. cerevisiae rad50 strain growth inhibition, stronger effect = higher value
Procedure, shortened: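 A DNA repair-deficient yeast mutant serves as the test organism; compound-induced growth inhibition is calculated against vehicle-treated cells.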

[2] = NCI Yeast Anticancer Drug Screen. Data for the mec2-1 strain (AID 157); conditions: S. cerevisiae mec2-1 strain, stronger effect = higher value
Procedure, shortened: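 Readout is yeast growth inhibition, normalised to vehicle-treated controls, in the mec2-1 strain exposed to compound.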

[3] = NCI Yeast Anticancer Drug Screen. Data for the sgs1 mgt1 strain (AID 161);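 note: 0% = growth of cultures given vehicle only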; conditions: S. cerevisiae sgs1 mgt1 strain, stronger effect = higher value
Procedure, shortened: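 This yeast growth screen uses a strain with defined DNA-repair lesions; compound-treated growth is compared with vehicle-treated growth.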

[4] = NCI Yeast Anticancer Drug Screen. Data for the cln2 rad14 strain (AID 165);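 note: 0% = growth equal to vehicle treated cultures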; conditions: S. cerevisiae cln2 rad14 strain, stronger effect = higher value
Procedure, shortened: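 Relative to vehicle controls, growth inhibition of compound-treated cln2 rad14 yeast was recorded.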

[5] = NCI Yeast Anticancer Drug Screen. Data for the bub3 strain (AID 167); conditions: S. cerevisiae bub3 mutant strain, stronger effect = higher value
Procedure, shortened: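 Inhibition values come from growth of compound-treated mutant yeast normalised to vehicle-treated controls.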

[6] = NCI Yeast Anticancer Drug Screen. Data for the mlh1 rad18 strain (AID 175); conditions: S. cerevisiae mlh1 rad18 strain growth inhibition, stronger effect = higher value
Procedure, shortened: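 Test agents were incubated with a yeast strain of defined genotype (DNA damage repair defect). Inhibition of growth was derived by comparison with vehicle-exposed cultures.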

[7] = at 5.0 µM (retest, dose inferred, filed as 0.5)
[8] = at 50.0 µM (retest, dose inferred, filed as 5.0)

Compound | growth inhibition [1, 7] | growth inhibition [1, 8] | growth inhibition ([1]; at 50.0 µM) | growth inhibition [2, 7] | growth inhibition [2, 8] | growth inhibition ([2]; at 50.0 µM) | growth inhibition [3, 7] | growth inhibition [3, 8] | growth inhibition ([3]; at 50.0 µM) | growth inhibition [4, 7] [%] | growth inhibition [4, 8] | growth inhibition ([4]; at 50.0 µM) | growth inhibition [5, 7] | growth inhibition [5, 8] | growth inhibition ([5]; at 50.0 µM) | growth inhibition [6, 7] | growth inhibition [6, 8] | growth inhibition ([6]; at 50.0 µM)
COc1c(Br)c(=O)n(C)c(=O)n1C | -11% | 99% (active) | 89% (active) | -10% | 99% (active) | 87.8% (active) | -29% | 98% (active) | 91.2% (active) | -4 | 99% (active) | 88.3% (active) | -26% | 99% (active) | 89.2% (active) | -11% | 99% (active) | 89% (active)
CN(C)CCCNc1ccc(O)c2c1C(=O)c1ccccc1C2=O | 93% (active) | 99% (active) | 89.9% (active) | 95% (active) | 99% (active) | 87.8% (active) | 96% (active) | 99% (active) | 88.2% (active) | 32 | 98% (active) | 67% | 92% (active) | 98% (active) | 89.7% (active) | 97% (active) | 99% (active) | 89.6% (active)
Clc1ccc2nc(Cl)c(Cl)nc2c1 | -143% | 42% | 81.3% (active) | -43% | 27% | 45.3% | -56% | 76% (active) | 88.9% (active) | -54 | 51% | 59.5% | -71% | 44% | 65.2% | -137% | 62% | 69.6%
Cc1c2ccccc2c(C)n2c1nc1cc(Cl)c(Cl)cc12 | 12% | 95% (active) | 86.2% (active) | 7% | 93% (active) | 91.3% (active) | 26% | 45% | 89.3% (active) | 27 | 95% (active) | 87.1% (active) | 18% | 97% (active) | 89.9% (active) | 23% | 96% (active) | 85.6% (active)
O=C(/C=C/C(=O)N1CCCC1)N1CCCC1 | 6% | 10% | 1.15% | 3% | 1% | 0.65% | 4% | 3% | 14.8% | -4 | -11% | -1.35% | 2% | 6% | 2.55% | -2% | -2% | 37.4%
Cn1c(=O)c2c(nc(CCCCCCCc3nc4c(c(=O)n(C)c(=O)n4C)n3C)n2C)n(C)c1=O | 4% | 5% | 48.9% | 1% | 18% | 23.3% | 2% | 10% | 42% | 2 | 10% | 60.2% | 7% | 4% | 16.7% | -2% | 9% | 35.8%
COc1cc(C)c2sc3ccccc3c(=O)c2c1NCCCN(C)C | 1% | 51% | 72.3% (active) | -4% | -6% | 37% | -2% | 58% | 70.3% (active) | -4 | 51% | 14.6% | 0% | 53% | 27.1% | -3% | 54% | 95.3% (active)
Cc1ccc(S(=O)(=O)NC2(C=O)CCC(C(C)(C)C)CC2)cc1 (configuration not stated) | 15% | 86% (active) | 77.7% (active) | 20% | 88% (active) | 68.4% | 25% | 84% (active) | 82% (active) | 20 | 92% (active) | 77.5% (active) | 19% | 88% (active) | 84.7% (active) | 37% | 95% (active) | 81% (active)
CC(=O)OCC1OC(n2cnc3c(Cl)nc(Cl)nc32)C(OC(C)=O)C1OC(C)=O (configuration not stated) | 0% | 0% | 73.7% (active) | 1% | 5% | 54.1% | -1% | 7% | 75.3% (active) | 3 | 3% | 72.6% (active) | 1% | -2% | 70% (active) | -1% | 0% | 74.1% (active)
NC(=O)N/N=C(/Cc1nc2ccccc2nc1C/C(=N/NC(N)=O)c1cccc2ccccc12)c1cccc2ccccc12 | -1% | 9% | 0.65% | -13% | -7% | 34.4% | -1% | 17% | 16.8% | -5 | 2% | 82.2% (active) | -8% | -10% | 0.15% | -6% | 6% | 8.4%
CCN(CC)CC(O)c1ccc2cc(Cl)c3ccccc3c2c1 (configuration not stated) | 15% | 99% (active) | 99.5% (active) | 4% | 99% (active) | 99.5% (active) | 25% | 99% (active) | 99.6% (active) | 8 | 99% (active) | 99.3% (active) | 16% | 98% (active) | 99.5% (active) | 29% | 99% (active) | 99.6% (active)
O=C1OC(C2OC(=O)C(=O)C2C(=O)c2ccc(Cl)cc2)C(C(=O)c2ccc(Cl)cc2)C1=O (configuration not stated) | -3% | 63% | 82.9% (active) | -3% | 37% | 11.8% | 1% | 64% | 30.5% | -4 | 31% | 29.6% | 9% | 43% | 43% | -5% | 85% (active) | 76.7% (active)
CC1(C)CC(=O)C(C(c2ccc3c(c2)OCO3)N2CCOCC2)C(=O)C1 (configuration not stated) | -22% | -17% | 99.2% (active) | 9% | -13% | 99.5% (active) | -21% | 4% | 99.3% (active) | -9 | 3% | 98.2% (active) | 20% | -11% | 98.8% (active) | -26% | -27% | 99.1% (active)
CSC(SC)C(SC)SC | 1% | 98% (active) | 1.65% | 1% | 99% (active) | -5.4% | -4% | 99% (active) | 0.65% | 6 | 99% (active) | 16.6% | 0% | 99% (active) | -2.35% | -1% | 99% (active) | -1.15%
CCCOCCC#N | 8% | -2% | -11.6% | 5% | 0% | 7.45% | -6% | 1% | -8.1% | 5 | -2% | 40.9% | 7% | 13% | -1.65% | 7% | -1% | -17.9%
Cc1ccc(N2C(=O)C(C)SC2=S)cc1Cl (configuration not stated) | 2% | -4% | 86.2% (active) | -1% | -1% | 51.9% | 1% | -25% | 94.7% (active) | -2 | -2% | 13.7% | -4% | 1% | 48% | -5% | 1% | 93.5% (active)
CS(=O)(=O)OCCN(CCOS(C)(=O)=O)c1ccc(C=Nc2ccc(-c3csc(-c4ccc(Cl)cc4)n3)cc2)cc1 | 37% | 92% (active) | 92.5% (active) | 15% | 94% (active) | 94.4% (active) | 36% | 93% (active) | 92.3% (active) | 6 | 91% (active) | 71.2% (active) | 1% | 61% | 69.4% | 53% | 95% (active) | 95.2% (active)
Cc1ccccc1Sc1ccccc1[N+](=O)[O-] | 2% | 35% | 12.9% | 1% | 5% | 12.8% | 0% | 27% | 26.1% | 5 | 7% | 11.1% | -1% | 8% | 20.6% | 2% | 39% | 74.5% (active)
CC1(CO)CCCC2(C)C1CCC1CC3C=CC12C1C(=O)OC(=O)C31 (configuration not stated) | 41% | 79% (active) | 84.1% (active) | 25% | 77% (active) | 61.2% | 12% | 86% (active) | 24.6% | 30 | 82% (active) | 27.8% | 23% | 89% (active) | 62.2% | 36% | 88% (active) | 79.5% (active)
